{"source": "PubChem BioAssay (Tox21)", "note": "Records with an inconclusive call do not appear. A call without a number means that no potency is given here. Some structures have more than one record in an assay (separate samples or runs), and their calls can disagree. Calls of active or inactive are those of the source. Calls follow the shape of the dose curve; as a rule, active = well fitted cell-killing curve with a large enough effect in the repeat runs; inconclusive = weak or mixed curves, or effect the other way; inactive = flat fitted curve, though single readings scatter. Potency is read from the fitted curve at half-maximal effect."}
{"experiment": "Human pregnane X receptor (PXR) small molecule agonists, qHTS cell viability counter screen (AID 1346977); also: nearly all actives have a fitted effect of over 50% in size", "conditions": "PXR-Luc HepG2 viability, CellTiter-Fluor, 24 h; series mostly up to 92.4 µM", "excerpt": "U.S. Tox21 Program National Center for Advancing Translational Sciences [NCATS] NIH Chemical Genomics Center [NCGC] U.S. Environmental Protection Agency [EPA] National Institutes of Environmental Health Sciences [NIEHS] National Toxicology Program [NTP] U.S. Food and Drug Administration [FDA] Tox21 Assay Overview: The human pregnane X receptor (hPXR) regulates the expression of several drug metabolizing enzymes and induction of these proteins is a major mechanism for developing drug resistance in cancer. One such key enzyme catalyzing the drug metabolism is cytochrome P450 3A4 (CYP3A4). Changes in CYP3A4 expression affect drug metabolism, thereby reducing the therapeutic efficacy and altering toxicological response to a drug and which finally causes adverse drug interaction. To screen Tox21 libraries for compounds that activate hPXR-mediated CYP3A4 gene expression, PXR-Luc HepG2 cells were used. Also cytotoxicity of the compounds was tested in parallel by measuring the cell viability using CellTiter-Fluor assay system in the same wells.\nTox21 Assay Protocol Summary: PXR-Luc HepG2 cells were dispensed at 2,000 per well in 5uL of assay medium containing 5% charcoal-stripped FBS into white solid bottom 1536-well plates (Corning Life Sciences, Corning, NY) using a Multidrop Combi (Thermo Scientific, Waltham, MA) dispenser. The assay plates were incubated at 37 C and 5% CO2 for 5hr, and then 23nL of compounds dissolved in DMSO and positive control were transferred using a Pintool station (Wako, San Diego, CA). The assay plates were incubated at 37C and 5% CO2 for 24hr. For cytotoxicity read, after 23hr incubation at 37C, 1uL CellTiter-Fluor reagent (Promega Corporation, Madison, WI) was added to each well of the assay plates using Flying Reagent Dispenser (FRD, Aurora Discovery, San Diego, CA). After 1hr incubation at 37C and 5% CO2, the fluorescence signal was quantified using a ViewLux plate reader (PerkinElmer, Shelton, CT)."}
{"compound": "CCOC(=O)CC(=O)OCC", "Potency": "inactive"}
{"compound": "O=[N+]([O-])c1cc(C(F)(F)F)ccc1Cl", "Potency": "inactive"}
{"compound": "Cc1ncc(CO)c(CO)c1O", "Potency": "inactive"}
{"compound": "CC1=CC(=O)CC(C)(C)C1", "Potency": "inactive"}
{"compound": "CN=C(NC#N)NCCSCc1nc[nH]c1C", "Potency": "inactive"}
{"compound": "N#CCC(=O)O", "Potency": "inactive"}
{"compound": "COC(=O)CCCCC(=O)OC", "Potency": "inactive"}
{"compound": "CCCOC(=O)NCCCN(C)C", "Potency": "inactive"}
{"compound": "OB(O)O", "Potency": "inactive"}
{"compound": "CC(=O)OC[C@H]1O[C@@](COC(C)=O)(O[C@H]2O[C@H](COC(C)=O)[C@@H](OC(C)=O)[C@H](OC(C)=O)[C@H]2OC(C)=O)[C@@H](OC(C)=O)[C@@H]1OC(C)=O", "Potency": "inactive"}
{"compound": "Cc1ccc(C)c(S(=O)(=O)O)c1", "Potency": "inactive"}
{"compound": "NC1CCCCC1N", "note": "(stereo not given)", "Potency": "inactive"}
{"compound": "CC(=O)OCc1ccc2c(c1)OCO2", "Potency": "inactive"}
{"compound": "CCN(CC)CCNC(=O)c1ccc(N)cc1", "Potency": "inactive"}
{"compound": "Cc1ccncc1", "Potency": "inactive"}
{"compound": "CO[Si](CCCNCCN)(OC)OC", "Potency": "31.6 µM (active) and inactive"}
{"compound": "NC(N)=S", "Potency": "inactive"}
{"compound": "CCn1cc(C(=O)O)c(=O)c2cc3c(cc21)OCO3", "Potency": "inactive"}
{"compound": "CC[N+](CC)(CC(=O)Nc1c(C)cccc1C)Cc1ccccc1", "Potency": "inactive"}
{"compound": "CCCN(CCC)C(=O)SCC", "Potency": "inactive"}
{"compound": "C=CC(C)(C)C", "Potency": "inactive"}
{"compound": "CCCCCCCCCCCC(=O)N(C)CC(=O)O", "Potency": "inactive"}
{"compound": "COc1c(Cl)ccc(Cl)c1C(=O)O", "Potency": "inactive"}
{"compound": "Cc1ccc([N+](=O)[O-])cc1N", "Potency": "inactive"}
{"compound": "O=C1OC(=O)c2c(Cl)c(Cl)c(Cl)c(Cl)c21", "Potency": "inactive"}
{"compound": "CCc1cccc(O)c1", "Potency": "inactive"}
{"compound": "CCc1cccc(CC)c1N", "Potency": "inactive"}
{"compound": "C=C(C)CC(C)(C)C", "Potency": "inactive"}
{"compound": "O=C(Cl)c1ccc(C(=O)Cl)cc1", "Potency": "inactive"}
{"compound": "C[n+]1ccn(CCO)c1", "Potency": "inactive"}
{"compound": "Cc1cc(C)cc(O)c1", "Potency": "6.31 µM (active) and inactive"}
{"compound": "CC(C)(C)NC[C@H](O)COc1nsnc1N1CCOCC1", "Potency": "inactive"}
{"compound": "O=C(NCC1CCCCN1)c1cc(OCC(F)(F)F)ccc1OCC(F)(F)F", "note": "(stereo not given)", "Potency": "60 µM (active)"}
{"compound": "NC(=O)c1ncn([C@@H]2O[C@H](CO)[C@@H](O)[C@H]2O)n1", "Potency": "inactive"}
{"compound": "CCCCCCCCC(=O)O", "Potency": "inactive"}
{"compound": "Cc1cccc(C)c1[N+](=O)[O-]", "Potency": "inactive"}
{"compound": "COc1c2ccoc2cc2oc(=O)ccc12", "Potency": "inactive"}
{"compound": "N[C@@H](Cc1cc(I)c(Oc2ccc(O)c(I)c2)c(I)c1)C(=O)O", "Potency": "inactive"}
{"compound": "O=c1n(CCCN2CCN(c3cccc(Cl)c3)CC2)nc2ccccn12", "Potency": "inactive"}
{"compound": "CC1(C)C(=O)N(Cl)C(=O)N1Cl", "Potency": "inactive"}
